# According to the supplement of paper PMC8007513:
# Structures can show the parent of a compound that is named as a salt. ± gives the standard error. Among all 1,300 compounds or so, about 130 (10%) showed an effect of 50% or more. The full list was thinned out, with strong results kept by preference.
# System: Trichoderma virens ATCC 9645
# Test: growth yield (OD600) with compound + IPBC relative to untreated control; higher = less growth inhibition
# Details: compound concentration: 100 uM, IPBC concentration: 200 ng/ml
# Procedure, shortened: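 A biocide at 200 ng ml^−1 was co-applied to some wells, and library compounds were present in all test wells at 100 μM final. The wells held 100 μl of Trichoderma virens ATCC 9645 spores at 15,000 spores ml^−1 in potato dextrose broth, grown at 30 °C in 96-well plates, with OD600 read at 40 h and 72 h. Results are relative growth against the control without either agent, averaged across duplicate screens.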
smiles,measurement,setting,value
CCOc1ccc2c(c1)C(C)=CC(C)(C)N2 [Ethoxyquin] + CCCCNC(=O)OCC#CI [3-iodo-2-propynyl butylcarbamate (IPBC)],growth yield,40 h,98.3 ± 17%
same,growth yield,72 h,98.9 ± 12%
COc1ccc(CN(CCN(C)C)c2ccccn2)cc1 [Pyrilamine maleate] + CCCCNC(=O)OCC#CI [3-iodo-2-propynyl butylcarbamate (IPBC)],growth yield,40 h,82.8 ± 4.6%
same,growth yield,72 h,92.4 ± 4.9%
O=c1oc2ccccc2c(O)c1Cc1c(O)c2ccccc2oc1=O [Dicumarol] + CCCCNC(=O)OCC#CI [3-iodo-2-propynyl butylcarbamate (IPBC)],growth yield,40 h,92.3 ± 6.5%
same,growth yield,72 h,93.2 ± 3%
CCc1oc2ccccc2c1C(=O)c1cc(Br)c(O)c(Br)c1 [Benzbromarone] + CCCCNC(=O)OCC#CI [3-iodo-2-propynyl butylcarbamate (IPBC)],growth yield,40 h,43.68 ± 0.16%
same,growth yield,72 h,99.3 ± 8.1%
C[C@]12C/C(=C/O)C(=O)C[C@@H]1CC[C@@H]1[C@@H]2CC[C@@]2(C)[C@H]1CC[C@]2(C)O [Oxymetholone] + CCCCNC(=O)OCC#CI [3-iodo-2-propynyl butylcarbamate (IPBC)],growth yield,40 h,112 ± 14%
same,growth yield,72 h,105 ± 9.2%
COc1ncnc(NS(=O)(=O)c2ccc(N)cc2)c1OC [Sulfadoxine] + CCCCNC(=O)OCC#CI [3-iodo-2-propynyl butylcarbamate (IPBC)],growth yield,40 h,72.6 ± 2.4%
same,growth yield,72 h,84.7 ± 2.7%
C[C@]12C=CC(=O)C=C1CC[C@@H]1[C@@H]2[C@@H](O)C[C@@]2(C)[C@H]1CC[C@]2(O)C(=O)CO [Prednisolone] + CCCCNC(=O)OCC#CI [3-iodo-2-propynyl butylcarbamate (IPBC)],growth yield,40 h,82.8 ± 2.1%
same,growth yield,72 h,92.5 ± 0.42%
"O=C(O)Cc1cc(I)c(Oc2ccc(O)c(I)c2)c(I)c1 [Tiratricol, 3,3',5-triiodothyroacetic acid] + CCCCNC(=O)OCC#CI [3-iodo-2-propynyl butylcarbamate (IPBC)]",growth yield,40 h,44 ± 1.8%
same,growth yield,72 h,73.41 ± 0.63%
CCN(C)C(=O)Oc1cccc([C@H](C)N(C)C)c1 [Rivastigmine] + CCCCNC(=O)OCC#CI [3-iodo-2-propynyl butylcarbamate (IPBC)],growth yield,40 h,97.1 ± 4%
same,growth yield,72 h,95.1 ± 3.7%
CC(=O)CC(c1ccccc1)c1c(O)c2ccccc2oc1=O (configuration not stated) [Warfarin] + CCCCNC(=O)OCC#CI [3-iodo-2-propynyl butylcarbamate (IPBC)],growth yield,40 h,88.5 ± 2.1%
same,growth yield,72 h,93.03 ± 0.1%
COc1ccc(OC)c(C(O)CNC(=O)CN)c1 (configuration not stated) [Midodrine hydrochloride] + CCCCNC(=O)OCC#CI [3-iodo-2-propynyl butylcarbamate (IPBC)],growth yield,40 h,96.1 ± 4.3%
same,growth yield,72 h,104 ± 2.1%
CC(C)OC(=O)CCC/C=C\C[C@@H]1[C@@H](CC[C@@H](O)CCc2ccccc2)[C@H](O)C[C@@H]1O [Latanoprost] + CCCCNC(=O)OCC#CI [3-iodo-2-propynyl butylcarbamate (IPBC)],growth yield,40 h,90.5 ± 1.9%
same,growth yield,72 h,93 ± 3.9%
Oc1ncnc2[nH]ncc12 [Allopurinol] + CCCCNC(=O)OCC#CI [3-iodo-2-propynyl butylcarbamate (IPBC)],growth yield,40 h,93.4 ± 4.8%
same,growth yield,72 h,94.28 ± 0.32%
c1ccc(-c2ccc(C(c3ccccc3)n3ccnc3)cc2)cc1 (configuration not stated) [Bifonazole] + CCCCNC(=O)OCC#CI [3-iodo-2-propynyl butylcarbamate (IPBC)],growth yield,40 h,4.92 ± 0.16%
same,growth yield,72 h,3.25 ± 0.1%
CCCN1CCCC[C@H]1C(=O)Nc1c(C)cccc1C [Ropivacaine hydrochloride] + CCCCNC(=O)OCC#CI [3-iodo-2-propynyl butylcarbamate (IPBC)],growth yield,40 h,88.5 ± 1.4%
same,growth yield,72 h,91.98 ± 0.1%
C[C@]12C[C@H](O)[C@H]3[C@@H](CCC4=CC(=O)CC[C@@]43C)[C@@H]1CC[C@@H]2C(=O)CO [Corticosterone] + CCCCNC(=O)OCC#CI [3-iodo-2-propynyl butylcarbamate (IPBC)],growth yield,40 h,94.2 ± 7.8%
same,growth yield,72 h,96.6 ± 5.6%
CCN(CC)CCNc1ccc(CO)c2sc3ccccc3c(=O)c12 [Hycanthone] + CCCCNC(=O)OCC#CI [3-iodo-2-propynyl butylcarbamate (IPBC)],growth yield,40 h,124 ± 2.7%
same,growth yield,72 h,120 ± 0.63%
CCCCOc1ccc(OCCCN2CCOCC2)cc1 [Pramoxine hydrochloride] + CCCCNC(=O)OCC#CI [3-iodo-2-propynyl butylcarbamate (IPBC)],growth yield,40 h,80.1 ± 2.2%
same,growth yield,72 h,94 ± 3.1%
CC(C)(C)NC[C@@H](O)COc1cccc2c1CCCC2=O [(+) -Levobunolol hydrochloride] + CCCCNC(=O)OCC#CI [3-iodo-2-propynyl butylcarbamate (IPBC)],growth yield,40 h,97.8 ± 16%
same,growth yield,72 h,99.1 ± 12%
CN(C)C(=O)Oc1cccc([N+](C)(C)C)c1 [Neostigmine bromide] + CCCCNC(=O)OCC#CI [3-iodo-2-propynyl butylcarbamate (IPBC)],growth yield,40 h,83.4 ± 1.1%
same,growth yield,72 h,92.19 ± 0.52%
C=C1c2cccc(O)c2C(=O)C2=C(O)[C@]3(O)C(=O)C(C(N)=O)=C(O)[C@@H](N(C)C)[C@@H]3[C@@H](O)[C@H]12 [Methacycline hydrochloride] + CCCCNC(=O)OCC#CI [3-iodo-2-propynyl butylcarbamate (IPBC)],growth yield,40 h,94.2 ± 1.8%
same,growth yield,72 h,93.7 ± 0.94%
Cc1[nH]cnc1CN1CCc2c(c3ccccc3n2C)C1=O [Alosetron hydrochloride] + CCCCNC(=O)OCC#CI [3-iodo-2-propynyl butylcarbamate (IPBC)],growth yield,40 h,85.5 ± 1.3%
same,growth yield,72 h,87.89 ± 0.21%
CN(CCCCCCCCCCN(C)C(=O)Oc1cccc([N+](C)(C)C)c1)C(=O)Oc1cccc([N+](C)(C)C)c1 [Demecarium bromide] + CCCCNC(=O)OCC#CI [3-iodo-2-propynyl butylcarbamate (IPBC)],growth yield,40 h,3.97 ± 0.16%
same,growth yield,72 h,2.73%
CCc1c(C)[nH]c2c1C(=O)C(CN1CCOCC1)CC2 (configuration not stated) [Molindone hydrochloride] + CCCCNC(=O)OCC#CI [3-iodo-2-propynyl butylcarbamate (IPBC)],growth yield,40 h,102 ± 13%
same,growth yield,72 h,101 ± 8.9%
C#Cc1cccc(Nc2ncnc3cc(OCCOC)c(OCCOC)cc23)c1 [Erlotinib] + CCCCNC(=O)OCC#CI [3-iodo-2-propynyl butylcarbamate (IPBC)],growth yield,40 h,98.2 ± 11%
same,growth yield,72 h,99.3 ± 3%
NC(Cc1cc(I)c(Oc2cc(I)c(O)c(I)c2)c(I)c1)C(=O)O (configuration not stated) [Thyroxine (L)] + CCCCNC(=O)OCC#CI [3-iodo-2-propynyl butylcarbamate (IPBC)],growth yield,40 h,100 ± 11%
same,growth yield,72 h,98.8 ± 9%
C[C@@H]1CN([C@H]2CC[C@](C#N)(c3ccc(F)cc3)CC2)CC[C@]1(C(=O)O)c1ccccc1 [Levocabastine hydrochloride] + CCCCNC(=O)OCC#CI [3-iodo-2-propynyl butylcarbamate (IPBC)],growth yield,40 h,118 ± 11%
same,growth yield,72 h,111 ± 7.3%
COc1cc2ncnc(Nc3ccc(F)c(Cl)c3)c2cc1OCCCN1CCOCC1 [Gefitinib] + CCCCNC(=O)OCC#CI [3-iodo-2-propynyl butylcarbamate (IPBC)],growth yield,40 h,16.4 ± 5.2%
same,growth yield,72 h,10.5 ± 0.63%
COc1cc(NC(C)CCCN)c2ncccc2c1 (configuration not stated) [Primaquine diphosphate] + CCCCNC(=O)OCC#CI [3-iodo-2-propynyl butylcarbamate (IPBC)],growth yield,40 h,73.7 ± 11%
same,growth yield,72 h,117.7 ± 1.1%
CCCCCCCCCCCCCCCC[N+](C)(C)CCN(Cc1ccc(OC)cc1)c1ncccn1 [Thonzonium bromide] + CCCCNC(=O)OCC#CI [3-iodo-2-propynyl butylcarbamate (IPBC)],growth yield,40 h,3.34 ± 0.16%
same,growth yield,72 h,2.62 ± 0.1%
O=C(C1CCCCC1)N1CC(=O)N2CCc3ccccc3C2C1 (configuration not stated) [Praziquantel] + CCCCNC(=O)OCC#CI [3-iodo-2-propynyl butylcarbamate (IPBC)],growth yield,40 h,71 ± 7.5%
same,growth yield,72 h,87.3 ± 3.8%
N[C@@H](Cc1cc(I)c(Oc2ccc(O)c(I)c2)c(I)c1)C(=O)O [Liothyronine] + CCCCNC(=O)OCC#CI [3-iodo-2-propynyl butylcarbamate (IPBC)],growth yield,40 h,93.1 ± 10%
same,growth yield,72 h,98.1 ± 6.4%
CO[C@@H]1[C@@H](OC(N)=O)[C@@H](O)[C@H](Oc2ccc3c(O)c(NC(=O)c4ccc(O)c(CC=C(C)C)c4)c(=O)oc3c2C)OC1(C)C [Novobiocin sodium salt] + CCCCNC(=O)OCC#CI [3-iodo-2-propynyl butylcarbamate (IPBC)],growth yield,40 h,91.7 ± 12%
same,growth yield,72 h,115 ± 14%
N#Cc1ccc(C(c2ccc(C#N)cc2)n2cncn2)cc1 [Letrozole] + CCCCNC(=O)OCC#CI [3-iodo-2-propynyl butylcarbamate (IPBC)],growth yield,40 h,98.6 ± 8.1%
same,growth yield,72 h,98.5 ± 1.6%
NS(=O)(=O)c1cc2c(cc1Cl)NC(C(Cl)Cl)NS2(=O)=O (configuration not stated) [Trichlormethiazide] + CCCCNC(=O)OCC#CI [3-iodo-2-propynyl butylcarbamate (IPBC)],growth yield,40 h,97.5 ± 16%
same,growth yield,72 h,97.3 ± 12%
CCCC(C)(COC(N)=O)COC(=O)NC(C)C (configuration not stated) [Carisoprodol] + CCCCNC(=O)OCC#CI [3-iodo-2-propynyl butylcarbamate (IPBC)],growth yield,40 h,84.8 ± 5.1%
same,growth yield,72 h,92.7 ± 5.5%
Cc1cc(N)c2ccccc2[n+]1CCCCCCCCCC[n+]1c(C)cc(N)c2ccccc21 [Dequalinium dichloride] + CCCCNC(=O)OCC#CI [3-iodo-2-propynyl butylcarbamate (IPBC)],growth yield,40 h,3.81%
same,growth yield,72 h,2.94%
C[C@]1(Cn2ccnn2)[C@H](C(=O)O)N2C(=O)C[C@H]2S1(=O)=O [Tazobactam] + CCCCNC(=O)OCC#CI [3-iodo-2-propynyl butylcarbamate (IPBC)],growth yield,40 h,84.5 ± 0.95%
same,growth yield,72 h,87.15 ± 0.32%
CC(CCc1ccccc1)NCC(O)c1ccc(O)c(C(N)=O)c1 (configuration not stated) [Labetalol hydrochloride] + CCCCNC(=O)OCC#CI [3-iodo-2-propynyl butylcarbamate (IPBC)],growth yield,40 h,73.38 ± 0.32%
same,growth yield,72 h,87.15 ± 0.1%
O=[N+]([O-])O[C@H]1CO[C@H]2[C@@H]1OC[C@H]2O[N+](=O)[O-] [Isosorbide dinitrate] + CCCCNC(=O)OCC#CI [3-iodo-2-propynyl butylcarbamate (IPBC)],growth yield,40 h,90.9 ± 7.6%
same,growth yield,72 h,94.4 ± 5.7%
CN(C)CCN(Cc1ccc(Cl)cc1)c1ccccn1 [Chloropyramine hydrochloride] + CCCCNC(=O)OCC#CI [3-iodo-2-propynyl butylcarbamate (IPBC)],growth yield,40 h,76.1 ± 1.1%
same,growth yield,72 h,92.3 ± 2.3%
